Source: PubChem
Sampled rows, rich in hits. Any-hit rate of the full collection: about 2.6%.
CRFBP-R2 agonist – CRF-BP/CRF-R2 complex agonism; HEK293 CRF-R2/CRF-BP, calcium dye fluorescence (FLIPR); percent of saturating CRF peptide response; activation, % at 13.2 µM; actives 0.46% (n = 350,000);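 active = activation of at least 50%, plus an integration ratio under a set limit after plate pattern correction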
IDE act – IDE (human) activation, cell-based | actives 0.073% (n = 340,000) | AID 493087 | HEK cells, FAbeta-B cleavage, fluorescence polarization; 0% vehicle, 100% cell-free pure enzyme wells | P14735 | activation, % at 5.96 µM;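 active = activation above the mean of all tested compounds plus 3 SD, set per screening campaign, cut at about 17% in these data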
Target sequence (P14735 whole entry, looked up): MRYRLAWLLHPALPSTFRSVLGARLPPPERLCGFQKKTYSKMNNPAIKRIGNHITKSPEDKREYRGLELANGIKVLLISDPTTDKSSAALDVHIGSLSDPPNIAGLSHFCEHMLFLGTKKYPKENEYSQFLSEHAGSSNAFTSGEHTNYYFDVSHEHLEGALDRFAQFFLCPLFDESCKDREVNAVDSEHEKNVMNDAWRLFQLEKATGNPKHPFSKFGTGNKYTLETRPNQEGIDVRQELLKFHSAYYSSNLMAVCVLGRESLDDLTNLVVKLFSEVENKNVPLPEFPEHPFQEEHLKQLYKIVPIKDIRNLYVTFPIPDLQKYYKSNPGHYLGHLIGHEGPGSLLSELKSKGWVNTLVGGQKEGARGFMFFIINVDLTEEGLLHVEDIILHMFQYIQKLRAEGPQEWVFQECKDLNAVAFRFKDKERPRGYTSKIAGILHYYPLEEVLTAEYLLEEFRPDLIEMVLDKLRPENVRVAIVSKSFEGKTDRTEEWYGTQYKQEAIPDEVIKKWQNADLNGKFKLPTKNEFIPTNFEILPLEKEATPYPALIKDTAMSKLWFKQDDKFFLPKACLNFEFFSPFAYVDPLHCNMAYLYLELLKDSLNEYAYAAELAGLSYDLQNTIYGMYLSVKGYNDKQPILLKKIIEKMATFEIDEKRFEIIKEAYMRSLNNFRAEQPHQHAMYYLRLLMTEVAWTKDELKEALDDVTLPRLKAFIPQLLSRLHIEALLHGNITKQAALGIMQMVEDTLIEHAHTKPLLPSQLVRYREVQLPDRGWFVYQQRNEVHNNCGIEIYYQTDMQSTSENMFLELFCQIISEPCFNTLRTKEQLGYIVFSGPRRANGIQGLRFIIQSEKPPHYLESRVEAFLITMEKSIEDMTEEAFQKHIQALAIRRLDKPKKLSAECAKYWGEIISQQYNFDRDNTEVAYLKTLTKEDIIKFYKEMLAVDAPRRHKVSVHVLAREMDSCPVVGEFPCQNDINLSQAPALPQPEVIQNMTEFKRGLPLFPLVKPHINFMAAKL
TPT1 inhibitor – blocks Candida albicans tRNA 2'-phosphotransferase | recombinant caTPT1, FP RNA substrate dephosphorylation | inhibition, % at 5 µM | actives 0.81% (n = 300,000);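 active = inhibition above the mean of all tested compounds plus 3 SD, set per screening campaign, cut at about 24% in these data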
IDE cell inh – inhibitors of human insulin-degrading enzyme in cells. HEK cells, FAbetaB cleavage, fluorescence polarization. actives 0.41% (n = 320,000). inhibition, % at 5.59 µM. P14735;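 active = percent inhibition above the average of all tested compounds plus 3 SD, set per screening campaign, cut at about 16% in these data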;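 also: IDE supplied by intact live HEK cells; FP after avidin binding of uncleaved biotin substrate so inhibition keeps polarization high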
CRFR2-BP antag – antagonists of CRF-binding protein/CRF-R2 receptor complex; HEK293 CRF-R2/CRF-BP, CRF-induced calcium fluorescence; inhibition, % at 11.8 µM; actives 0.59% (n = 350,000); AID 588475;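 active = inhibition of the ligand-induced calcium signal above about 50% at the single tested concentration, limit read from the data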
Myeloid diff 2 – compounds promoting myeloid differentiation; ER-HoxA9 myeloid progenitors, lysozyme-GFP differentiation, flow cytometry; calls only at 10 µM; actives 1% (n = 360,000); AID 624256;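 active = normalized GFP-positive differentiation at or above the plate's own cutoff, the solvent-only control mean plus 3 SD; inconclusive = no clear call, values can overlap the other calls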;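 also: cells exposed to compound for four days before flow analysis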
Of the large screens only hits and unclear results are named; the others gave an inactive call.

N#Cc1ccccc1NC(=O)c1ccc2c(c1)OCCO2	none
CCC(=O)N(c1nnc(SCC(=O)Nc2ccc(N3CCOCC3)cc2)s1)C1CC1	none (no result: TPT1 inhibitor)
Cn1cc(S(=O)(=O)NC[C@H]2O[C@@H](n3cnc4c(N)ncnc43)[C@H](O)[C@@H]2O)cn1	Myeloid diff 2 active (no result: TPT1 inhibitor, IDE cell inh)
COc1ccc(OC)c(-c2cc(C(=O)Nc3c(C)nn(Cc4ccccc4Cl)c3C)no2)c1	none
CCCNC(=O)c1ccccc1NC(=O)c1ccccc1N(C)S(C)(=O)=O	none
COc1ccccc1N1CCN(c2ncc(C(=O)N3CCN(c4cccc(Cl)c4)CC3)c3ccccc23)CC1	CRFBP-R2 agonist 114.6 (no result: IDE act)
Cc1nc(SCC(=O)Nc2nc3ccccc3s2)c(C#N)c(C)c1C	none
Cc1[nH]c2ccccc2c1C(=O)C(=O)N(C)C1CCCCC1	none
CN(CC(=O)Nc1ccccc1C(F)(F)F)C(=O)CSc1nnc(-c2ccncc2)n1C	none (no result: TPT1 inhibitor)
Cc1ccc([C@H]2C[C@H](O)[C@@H](n3cc(C4CC4)nn3)CN2C(=O)C2CCCCC2)cc1	none (no result: IDE act, TPT1 inhibitor, IDE cell inh)
CC(C)C[C@H](NC(=O)N1CCn2c1nc1ccccc12)C(=O)NCc1ccco1	Myeloid diff 2 active
CC(=O)c1ccc(-c2cnc3c(NC=O)cc(-c4ccc(N5CCN(C)CC5)cc4)cn23)cc1	none (no result: CRFBP-R2 agonist, IDE act, TPT1 inhibitor, IDE cell inh, CRFR2-BP antag)
C=CCNC(=O)CSc1nc2cc(C(=O)OCC)ccc2n1CC	none
COc1ccc(/C=C(\C#N)C(=O)c2cccn2C)cc1	none
Cc1ccc(-n2c(O)c(C=NC3CCS(=O)(=O)C3)c3ccccc3c2=O)cc1C (centres undefined)	none
O=C(O)/C=C/c1ccc(S(=O)(=O)NCc2cccnc2)cc1	none
CCC(C)(C(=O)NC1CCCC1)N(Cc1ccco1)C(=O)c1ccc2c(c1)OCO2 (centres undefined)	Myeloid diff 2 active
CCOC(=O)c1cn2nc(Oc3cccc(F)c3)ccc2n1	CRFR2-BP antag 62.5
COc1cc2c(cc1[N+](=O)[O-])-c1ccccc1C2	CRFBP-R2 agonist 87 (no result: TPT1 inhibitor, IDE cell inh)
COc1ccc(NC(=O)C2CCCN2S(=O)(=O)c2ccc3c(c2)C(C)(C)C(=O)N3C)cc1 (centres undefined)	none (no result: CRFBP-R2 agonist, IDE act, TPT1 inhibitor, IDE cell inh, CRFR2-BP antag)
C[C@H]1O[C@@H](O[C@H]2CC[C@@]3(C)C(CC[C@]4(C)C3C=C[C@]35OC[C@@]6(CCC(C)(C)C[C@H]63)[C@@H](O)C[C@]54C)[C@]2(C)CO)[C@H](O)[C@@H](O[C@@H]2O[C@H](CO)[C@@H](O)[C@H](O)[C@H]2O)[C@H]1O (some centres undefined)	CRFBP-R2 agonist 87 (no result: TPT1 inhibitor)
CCC1(c2ccccc2)NC(=O)N(CC(=O)Nc2ccc(OC)nc2)C1=O (centres undefined)	CRFBP-R2 agonist 93.1
O=C(Nc1cc(Cl)ccc1-n1cncn1)c1ccc(Br)o1	none
CCOc1ccc(S(=O)(=O)N2CCN(C(=O)c3ccncc3)CC2)cc1	CRFR2-BP antag 61.6 (no result: Myeloid diff 2)
CN(C)CCNC(=O)/C(=C/c1ccc(-c2ccc(Cl)cc2Cl)o1)NC(=O)c1ccccc1	Myeloid diff 2 active
O=C(c1ccc(S(=O)(=O)Cc2cc(F)ccc2F)c([N+](=O)[O-])c1)N1CCCCC1	Myeloid diff 2 active
COc1cc(-c2cc(=O)c3ccc(O)cc3o2)cc(OC)c1OC	none (no result: CRFBP-R2 agonist, IDE act, TPT1 inhibitor, IDE cell inh, CRFR2-BP antag)
COc1cc(-c2cc(-c3ccccc3)nc(SCC(=O)Nc3nccs3)c2C#N)cc(OC)c1OC	Myeloid diff 2 active
O=C(c1ccc(Cn2cc([N+](=O)[O-])cn2)o1)N1CCCCCC1	none
COC(=O)Nc1c(-c2ccccc2)nc2ccc(Cl)cn12	none
COC(=O)c1ccc(C2C(C(=O)c3cc4ccccc4o3)=C(O)C(=O)N2CCCN(C)C)cc1 (centres undefined)	CRFR2-BP antag 114
Cc1ccc(CNC(=O)CNS(=O)(=O)c2ccc3c(c2)C(C)(C)C(=O)N3C)cc1	none
Cn1c(=O)c2[nH]c(-c3ccccc3Cl)c(O)c2n(C)c1=O	CRFBP-R2 agonist 55
COc1cccc(NC(=O)CN(C)C(=O)C(Sc2ccccc2)c2ccccc2)c1 (centres undefined)	none (no result: TPT1 inhibitor, IDE cell inh)
CCOC(=O)c1ccc(N=c2sc(C(=O)OC)cc(=O)n2Cc2ccco2)cc1	none
N#Cc1ccc(-c2ccc(Cl)cc2)nc1SCC(=O)c1cccc(Cl)c1	Myeloid diff 2 active
Cc1cccc(NC(=O)CSc2nc3[nH]ncc3c(=O)[nH]2)c1C	CRFR2-BP antag 51
COCCCNCCCOc1ccc(C)cc1Br	Myeloid diff 2 active
O=C(c1ccc2c(c1)OCO2)C1CCCN(Cc2cc(F)ccc2-n2cccn2)C1 (centres undefined)	CRFBP-R2 agonist 56
CCCc1nc2ccc(NC(=O)c3cccs3)cc2c(=O)n1Cc1ccc(Cl)cc1	none
C=CCOc1cccc(C2C(C(=O)c3ccco3)=C(O)C(=O)N2Cc2cccnc2)c1 (centres undefined)	none
O=c1[nH]nc(Sc2ccccc2)c(=S)[nH]1	none (no result: IDE act, TPT1 inhibitor, IDE cell inh)
O=C(c1ccc(Cl)s1)N1CCCC1	Myeloid diff 2 active
Cc1ccc(OCC(=O)c2cc(C)n(-c3cc(C)on3)c2C)c([N+](=O)[O-])n1	Myeloid diff 2 active (no result: TPT1 inhibitor, IDE cell inh)
O=C(NCCc1cn[nH]c1)C1CCC(=O)N(CCc2cccc(F)c2)C1 (centres undefined)	CRFR2-BP antag 104
COCCn1c(-c2ccc3ccccc3c2)nc2c1c(=O)[nH]c(=O)n2CC(C)C	none
N#CC1=C(N)N2C(=C(C#N)C1c1ccccc1)Sc1ccccc12 (centres undefined)	none (no result: CRFBP-R2 agonist, IDE act, CRFR2-BP antag, Myeloid diff 2)
CC(N=C1NS(=O)(=O)c2ccccc21)C(=O)N1CCc2ccccc2C1 (centres undefined)	CRFR2-BP antag 106
CCC(Sc1nc2ccncc2[nH]1)C(=O)Nc1cc(Cl)ccc1C (centres undefined)	none
Cn1c(SCC(=O)N/N=C/c2ccc([N+](=O)[O-])s2)nnc1-c1ccccc1	Myeloid diff 2 inconclusive
CC(C)CN(CC(C)C)C(=O)CCCC(=O)N(CC(C)C)CC(C)C	CRFR2-BP antag 52.5
CC1CCc2nc(N)c(C#N)c(-c3ccncc3)c2C1 (centres undefined)	Myeloid diff 2 active
Cc1nnc(-c2cccc(Br)c2)c2cn(-c3ccc(Br)cc3)nc12	none
CC1(C)Cc2c(C#N)c(NCC3CCCO3)nc(-c3ccco3)c2CO1 (centres undefined)	CRFR2-BP antag 104
COc1ccccc1-c1ccc2c(c1)C(C)(Cc1cc(Cl)ccc1C(F)(F)F)C(=O)N2 (centres undefined)	none (no result: CRFBP-R2 agonist, IDE act, TPT1 inhibitor, IDE cell inh, CRFR2-BP antag)
CCCn1c(=O)c(C(=O)NC(C)c2ccccc2)c(O)c2ccccc21 (centres undefined)	none
CN1C(=O)/C(=C/c2coc3ccc(O)cc3c2=O)SC1=S	none
CCCSc1n[nH]c(NC(C)=O)n1	CRFR2-BP antag 56
COC(=O)c1ccc(COC(=O)c2ccc(SC)cc2OC)cc1	none
Cc1ccc(-n2nc3c([n+]2[O-])CCc2c-3no[n+]2[O-])cc1	Myeloid diff 2 active
COc1cc(NS(=O)(=O)c2ccc(NC(=S)NC(=O)c3ccc(F)cc3)cc2)nc(OC)n1	none
CCOC(=S)N/C(=N\S(=O)(=O)c1ccc(C)cc1)c1ccccc1	none
C=CCNC(=O)c1cccc2c1C(=O)c1ccc(N3CCOCC3)cc1S2(=O)=O	CRFR2-BP antag 98 (no result: TPT1 inhibitor)
Cc1ccc(NC(=O)N2CCC(NC(=O)c3ccco3)CC2)cc1	Myeloid diff 2 active
CC(=O)c1c(C)n([O-])c2cc(F)c(F)cc2[n+]1=O	Myeloid diff 2 active
CN(C)S(=O)(=O)Oc1ccsc1C(=O)Nc1ccccc1Cl	none
O=C(COC(=O)[C@H](Cc1ccccc1)NC(=O)c1ccco1)NCc1ccccc1	CRFBP-R2 agonist 79
